Source: PubChem BioAssay (NCATS)
Records with an inconclusive call do not appear. The source made the active and inactive calls. The call rests on the fitted dose curve; in most records, active means well fitted inhibition curve with a large enough effect; inconclusive means small, poorly fitted or top-dose-only effect; inactive means flat fitted curve, though single readings scatter.

Columns and labels:
[1] = biological target: Luciferin 4-monooxygenase (Photinus pyralis) (UniProt P08659); test: Biochemical firefly luciferase enzyme assay for NPC (AID 624030);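 further: purified P. pyralis luciferase at 10 nM with luciferin and ATP substrate; 0% = DMSO and -100% = full luciferase inhibition by PTC124 control; nearly all actives have a fitted effect of over 70% in size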
Chain of Luciferin 4-monooxygenase (Photinus pyralis) (P08659 whole entry, looked up): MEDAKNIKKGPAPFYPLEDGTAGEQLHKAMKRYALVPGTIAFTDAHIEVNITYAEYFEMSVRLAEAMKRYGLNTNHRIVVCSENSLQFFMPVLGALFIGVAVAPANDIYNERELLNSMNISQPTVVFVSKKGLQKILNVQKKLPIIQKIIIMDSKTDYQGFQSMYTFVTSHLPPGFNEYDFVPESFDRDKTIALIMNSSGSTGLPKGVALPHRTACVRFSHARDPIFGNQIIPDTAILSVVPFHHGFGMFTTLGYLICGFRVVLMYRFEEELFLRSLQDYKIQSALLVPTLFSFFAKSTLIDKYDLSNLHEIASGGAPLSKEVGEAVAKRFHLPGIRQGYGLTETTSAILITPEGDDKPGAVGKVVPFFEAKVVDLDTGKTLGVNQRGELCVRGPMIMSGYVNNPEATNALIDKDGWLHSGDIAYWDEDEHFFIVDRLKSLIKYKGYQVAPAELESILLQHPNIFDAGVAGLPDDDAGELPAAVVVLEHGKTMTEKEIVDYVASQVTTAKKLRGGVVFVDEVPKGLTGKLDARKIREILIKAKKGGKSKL
In short: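 Purified P. pyralis luciferase at 10 nM in 50 mM Tris Acetate (final), luminescence read within 5 minutes of enzyme addition to compounds. Activity normalised to PTC124 versus DMSO; concentration-response curves classed by r2, magnitude and activity.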

[2] = qHTS profiling for inhibitors of Plasmodium falciparum proliferation (AID 504749); further: nearly all actives have a fitted effect of over 60% in size; further: potency means the concentration at half of the fitted maximal effect;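 on activity, negative = inhibition: 0% = DMSO vehicle and full inhibition = artemisinin control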; conditions: P. falciparum in erythrocytes, SYBR Green DNA, 72 h, at 28.7 µM (top of the series)
In short: (§1)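 P. falciparum-infected erythrocytes (0.3% parasitemia, 2.5% hematocrit) incubated with compound 72 h at 37 C, 5% CO2. Parasite DNA detected by SYBR Green after lysis, overnight at room temperature; normalised to 0.29 uM artemisinin and DMSO.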

[3] = system: AS120; test: as above; conditions: P. falciparum in erythrocytes, SYBR Green DNA, 72 h; series mostly up to 28.7 µM
In short: as §1

[4] = system: ATS189; test: as above; conditions: P. falciparum in erythrocytes, SYBR Green DNA, 72 h; series mostly up to 28.7 µM
In short: as §1

[5] = system: CP192; test: as above; conditions: P. falciparum in erythrocytes, SYBR Green DNA, 72 h; series mostly up to 28.7 µM
In short: as §1

[6] = system: CP201; test: as above; conditions: P. falciparum in erythrocytes, SYBR Green DNA, 72 h; series mostly up to 28.7 µM
In short: as §1

[7] = system: CP211; test: as above; conditions: P. falciparum in erythrocytes, SYBR Green DNA, 72 h; series mostly up to 28.7 µM
In short: as §1

[8] = system: CP237; test: as above; conditions: P. falciparum in erythrocytes, SYBR Green DNA, 72 h; series mostly up to 28.7 µM
In short: as §1

[9] = system: CP238; test: as above; conditions: P. falciparum in erythrocytes, SYBR Green DNA, 72 h; series mostly up to 28.7 µM
In short: as §1

[10] = system: CP262; test: as above; conditions: P. falciparum in erythrocytes, SYBR Green DNA, 72 h; series mostly up to 28.7 µM
In short: as §1

[11] = system: CP286; test: as above; conditions: P. falciparum in erythrocytes, SYBR Green DNA, 72 h; series mostly up to 28.7 µM
In short: as §1

[12] = system: CP315; test: as above; conditions: P. falciparum in erythrocytes, SYBR Green DNA, 72 h; series mostly up to 28.7 µM
In short: as §1

[13] = system: CP325; test: as above; conditions: P. falciparum in erythrocytes, SYBR Green DNA, 72 h; series mostly up to 28.7 µM
In short: as §1

[14] = system: DFO2036; test: as above; conditions: P. falciparum in erythrocytes, SYBR Green DNA, 72 h; series mostly up to 28.7 µM
In short: as §1

[15] = system: Dd2; test: as above; conditions: P. falciparum in erythrocytes, SYBR Green DNA, 72 h; series mostly up to 28.7 µM
In short: as §1

[16] = system: ECU; test: as above; conditions: P. falciparum in erythrocytes, SYBR Green DNA, 72 h; series mostly up to 28.7 µM
In short: as §1

[17] = system: FAB9; test: as above; conditions: P. falciparum in erythrocytes, SYBR Green DNA, 72 h; series mostly up to 28.7 µM
In short: as §1

[18] = system: N140; test: as above; conditions: P. falciparum in erythrocytes, SYBR Green DNA, 72 h; series mostly up to 28.7 µM
In short: as §1

[19] = system: PC49; test: as above; conditions: P. falciparum in erythrocytes, SYBR Green DNA, 72 h; series mostly up to 28.7 µM
In short: as §1

[20] = system: HB3; test: as above; conditions: P. falciparum in erythrocytes, SYBR Green DNA, 72 h; series mostly up to 28.7 µM
In short: as §1

CCOC(=O)C(CCc1ccccc1)NC(C)C(=O)N1Cc2cc(OC)c(OC)cc2CC1C(=O)O (stereo not given)
active: Potency [3] 5.01 µM | Potency [16] 5.01 µM | Potency [18] 3.55 µM | Potency [19] 11.2 µM
inactive: Potency [1] | activity, negative = inhibition ([2]; parasite line A) -6.17% | activity, negative = inhibition ([2]; parasite line B) -28.7% | Potency [4] | Potency [5] | Potency [6] | Potency [7] | Potency [8] | Potency [9] | Potency [10] | Potency [11] | Potency [12] | Potency [13] | Potency [14] | Potency [15] | Potency [17]

CN(C)CC/C=C1\c2ccccc2COc2ccc(CC(=O)O)cc21
inactive: Potency [1] | activity, negative = inhibition ([2]; parasite line A) 1.27% | activity, negative = inhibition ([2]; parasite line B) -5.49% | Potency [3] | Potency [4] | Potency [5] | Potency [6] | Potency [7] | Potency [8] | Potency [9] | Potency [10] | Potency [11] | Potency [12] | Potency [13] | Potency [14] | Potency [15] | Potency [16] | Potency [17] | Potency [20] | Potency [18] | Potency [19]

O=C(O)C(O)c1ccccc1 (stereo not given)
inactive: Potency [1] | activity, negative = inhibition ([2]; parasite line A) 2.53% | activity, negative = inhibition ([2]; parasite line B) 10.7% | Potency [3] | Potency [4] | Potency [5] | Potency [6] | Potency [7] | Potency [8] | Potency [9] | Potency [10] | Potency [11] | Potency [12] | Potency [13] | Potency [14] | Potency [15] | Potency [16] | Potency [17] | Potency [20] | Potency [18] | Potency [19]

O=C1[C@@H]2C[C@@H]3C[C@H]1C[C@@](O)(C3)C2
inactive: Potency [1] | activity, negative = inhibition ([2]; parasite line A) -0.632% | activity, negative = inhibition ([2]; parasite line B) 11.7% | Potency [3] | Potency [4] | Potency [5] | Potency [6] | Potency [7] | Potency [8] | Potency [9] | Potency [10] | Potency [11] | Potency [12] | Potency [13] | Potency [14] | Potency [15] | Potency [16] | Potency [17] | Potency [20] | Potency [18] | Potency [19]

C/C=C1/NN(CCCN2CCN(c3cccc(Cl)c3)CC2)C(=O)N1CCOc1ccccc1
inactive: Potency [1] | activity, negative = inhibition ([2]; parasite line A) -8.67% | activity, negative = inhibition ([2]; parasite line B) 7.5% | Potency [3] | Potency [4] | Potency [5] | Potency [6] | Potency [7] | Potency [9] | Potency [10] | Potency [11] | Potency [12] | Potency [13] | Potency [14] | Potency [16] | Potency [17] | Potency [20] | Potency [18] | Potency [19]

O=C(O)C[CH2][Ge](=[O])[O][Ge](=[O])[CH2]CC(=O)O
inactive: Potency [1] | activity, negative = inhibition ([2]; parasite line A) 10.2% | Potency [3] | Potency [4] | Potency [5] | Potency [6] | Potency [7] | Potency [8] | Potency [9] | Potency [10] | Potency [11] | Potency [12] | Potency [13] | Potency [14] | Potency [15] | Potency [16] | Potency [17] | Potency [20] | Potency [18] | Potency [19]

CCCSS/C(CCO)=C(/C)N(C=O)Cc1cnc(C)nc1N
inactive: Potency [1] | activity, negative = inhibition ([2]; parasite line A) -20.8% | activity, negative = inhibition ([2]; parasite line B) -22.2% | Potency [3] | Potency [4] | Potency [5] | Potency [6] | Potency [7] | Potency [8] | Potency [9] | Potency [10] | Potency [11] | Potency [12] | Potency [13] | Potency [14] | Potency [15] | Potency [16] | Potency [17] | Potency [20] | Potency [18] | Potency [19]

NC(=O)c1ncn(C2OC(CO)C(O)C2O)c1N (stereo not given)
inactive: Potency [1] | activity, negative = inhibition ([2]; parasite line A) 3.47% | activity, negative = inhibition ([2]; parasite line B) 6.51% | Potency [3] | Potency [4] | Potency [5] | Potency [6] | Potency [7] | Potency [8] | Potency [9] | Potency [10] | Potency [11] | Potency [12] | Potency [13] | Potency [14] | Potency [15] | Potency [16] | Potency [17] | Potency [20] | Potency [18] | Potency [19]

C=CCN1CC(C(=O)N(CCCN(C)C)C(=O)NCC)CC2c3cccc4[nH]cc(c34)CC21 (stereo not given)
inactive: Potency [1] | activity, negative = inhibition ([2]; parasite line B) -28.9% | Potency [5] | Potency [6] | Potency [7] | Potency [9] | Potency [10] | Potency [12] | Potency [13] | Potency [14] | Potency [17] | Potency [20] | Potency [19]
active: Potency [8] 8.91 µM | Potency [11] 12.6 µM | Potency [15] 8.91 µM
